# In PubChem BioAssay (Tox21):
# Records with an inconclusive call do not appear. Where a call stands in place of a potency, no number is given. Some structures have more than one record in an assay (separate samples or runs), and their calls can disagree. Calls of active or inactive are those of the source. Unless noted, calls come from the whole dose curve; as a rule, active = well fitted curve in the direction sought with a large enough effect in the repeat runs; inconclusive = weak or mixed curves; inactive = no such curve, though single readings can be large; an effect the other way counts as inactive or inconclusive.
# Tests used:
# [1] = qHTS assay to identify small molecule agonists of the sonic hedgehog signaling (Shh) pathway (AID 1259368; calls by dose curve;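 note: NIH/3T3-derived 3T3Gli1-Luc cells carrying a stable Gli1-driven firefly luciferase reporter; series mostly up to about 92 µM; nearly all actives have a fitted effect of over 15% in size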)
# In short: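 3T3Gli1-Luc (NIH/3T3 clone, stable Gli1-Luc); 4 hr pre-incubation, then cpd in DMSO 24 hr, 37 C/5% CO2; luciferase reagent 30 min RT; luminescence.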
# [2] = qHTS assay to identify small molecule antagonists of the sonic hedgehog signaling (Shh) pathway (AID 1259369; calls by dose curve; note: nearly all actives have a fitted effect of over 45% in size; note: potency is the fitted concentration of half-maximal effect)
# In short: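 3T3Gli1-Luc, conditioned-medium-stimulated, 24hr cpd, 37C/5% CO2; Gli1-driven firefly Luc luminescence after 30min RT with luciferase reagent. Cells plated 4hr before cpd.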
# [3] = target: Estrogen receptor beta (Homo sapiens) (UniProt Q92731); assay: qHTS assay to identify small molecule agonists of the estrogen receptor beta (ER-beta) signaling pathway (AID 1259377; active = well fitted activation curve with a large enough effect in the signal ratio in the repeat runs, not every such curve was filed as active; the % refers to the signal ratio)
# In short: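 A UAS-controlled beta-lactamase reporter in ER-beta-UAS-bla HEK293T cells reports receptor activation. Compounds act for 16 hr at 37C in 2% charcoal-stripped serum, and a FRET substrate is read by fluorescence after 2 hours.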
# [4] = target: Estrogen receptor beta (Homo sapiens) (UniProt Q92731); assay: qHTS assay to identify small molecule antagonists of the estrogen receptor beta (ER-beta) signaling pathway (AID 1259378; active = well fitted inhibition curve with a large enough effect in the signal ratio in the repeat runs, not every such curve was filed as active; the % refers to the signal ratio)
# In short: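 ER-beta-UAS-bla HEK293T (GripTite) cells in 2% charcoal-stripped FBS medium were preincubated 6 hr at 37C, dosed with compound, then stimulated with 1 nM E2 (final) for 16 hr; beta-lactamase reporter read by B/G FRET fluorescence after 2 hr substrate loading.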
# [5] = qHTS assay to identify small molecule agonists of the androgen receptor (AR) signaling pathway in the presence of an antagonist - cell viability counter screen (AID 1259379);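 note: MDA-kb2 human breast cancer cells carrying an MMTV luciferase reporter; series mostly up to about 92 µM; nearly all actives have a fitted effect of over 25% in size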
# In short: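 Cells: MDA-kb2 (MMTV-luc, AR and GR elements), 3,000/well, 5 hr settle. Added: nilutamide 3.0uM final, then compounds (15 conc.). Incubation: 16 hr, 37C, no CO2. Read-out: CellTiter-Fluor, 1 hr, fluorescence.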
# [6] = qHTS assay to identify small molecule agonists of the estrogen receptor beta (ER-beta) signaling pathway - cell viability counter screen (AID 1259380); note: nearly all actives have a fitted effect of over 30% in size
# In short: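 HEK293T ER-beta-UAS-bla; 2% CS-FBS; 6 hr pre-plate, 16 hr cpd at 37C/5% CO2; LiveBLAzer read first, then CellTiter-Glo 30 min RT, luminescence.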
# [7] = qHTS assay to identify small molecule antagonists of the estrogen receptor beta (ER-beta) signaling pathway - cell viability counter screen (AID 1259382); note: series mostly up to about 92 µM; nearly all actives have a fitted effect of over 55% in size
# In short: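 Cells: ER-beta-UAS-bla HEK293T, 2,000/well, 2% CS-FBS, 6 hr settle. Cpd + E2 (1nM final), 16 hr, 37C/5% CO2. Bla FRET substrate 2 hr RT, then CellTiter-Glo 30 min RT, luminescence.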
# [8] = target: Estrogen receptor (Homo sapiens) (UniProt P03372); assay: qHTS assay to identify small molecule agonists of the estrogen receptor alpha (ER-alpha) signaling pathway in the presence of an antagonist (AID 1259383; calls by dose curve; note: top concentration of the series differs between compounds; nearly all actives have a fitted effect of over 15% in size)
# In short: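 VM7Luc4E2, endog. ER-alpha + 4×ERE-luc; charcoal-stripped FBS, phenol red-free, 5 d; 24hr plating; +10.0nM ICI-182,780 (final); cpds 15 conc, 22hr, 37C/5% CO2; ONE-Glo luminescence.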
# [9] = qHTS assay to identify small molecule agonists or antagonists of the thyroid stimulating hormone receptor (TSHR) signaling pathway - wild type cell line counter screen (AID 1259384; calls by dose curve)
# In short: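 Wild-type HEK293 cells were plated 18 h at 37 C/5% CO2, pin-dosed with compound plus Ro20-1724 medium, held 30 min at room temperature, then given cAMP-d2 and anti-cAMP-cryptate; fluorescence was read after 1 h. Fifteen concentrations, triplicate.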
# [10] = target: Thyrotropin receptor (Homo sapiens) (UniProt P16473); assay: qHTS assay to identify small molecule antagonists of the thyroid stimulating hormone receptor (TSHR) signaling pathway (AID 1259385; calls by dose curve; note: nearly all actives have a fitted effect of over 20% in size)
# In short: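 TSHR-HEK293 cells were plated and held 18 h at 37C/5% CO2, then given compound plus Ro20-1724 and stimulated with TSH at 1.5 ng/mL final. After 30 min at room temperature, cAMP was detected with cAMP-d2/anti-cAMP-cryptate (1 h) by fluorescence.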
# [11] = target: Progesterone receptor (Homo sapiens) (UniProt P06401); assay: qHTS assay to identify small molecule antagonists of the progesterone receptor (PR) signaling pathway (AID 1346795; active = well fitted inhibition curve with a large enough effect in the signal ratio in the repeat runs, not every such curve was filed as active; the % refers to the signal ratio)
# In short: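 HEK293T PR-UAS-bla reporter cells in charcoal-stripped serum (2%) received compound after a 6 hr settling period, followed by R5020 agonist at 1 nM final; 16 hr incubation preceded the FRET substrate step and fluorescence measurement.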
# [12] = qHTS assay to identify small molecule antagonists of the progesterone receptor (PR) signaling pathway - cell viability counter screen (AID 1346798); note: series mostly up to about 92 µM; nearly all actives have a fitted effect of over 50% in size
# In short: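 Same-well multiplex: after 16 hr at 37C with compound and R5020 stimulation, HEK293T cells carrying a UAS-bla reporter received LiveBLAzer substrate (2 hr RT), then CellTiter-Glo (30 min RT) for luminescent viability.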
# [13] = qHTS assay to identify small molecule agonists of the progesterone receptor (PR) signaling pathway - cell viability counter screen (AID 1346799; calls by dose curve; note: nearly all actives have a fitted effect of over 45% in size)
# In short: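 Counter screen for cytotoxicity: compound-treated PR-UAS-bla HEK293T cells (16 hr, 37C, 5% CO2) were assayed with CellTiter-Glo, luminescence measured after 30 min at room temperature.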
# [14] = qHTS assay to identify small molecule antagonists of the TGF-beta/Smad signaling pathway - cell viability counter screen (AID 1346824); note: nearly all actives have a fitted effect of over 50% in size
# In short: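 SBE-bla HEK 293T cells were plated overnight at 37 C, then given compounds in DMSO plus TGF-beta1 (added as 0.25 ng/mL solution) for 5 hr. After the bla read, CellTiter-Glo was added to the same wells and luminescence read after 30 min at room temperature.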
# [15] = qHTS assay to identify small molecule agonists of the TGF-beta/Smad signaling pathway - cell viability counter screen (AID 1346829); note: top concentration of the series differs between compounds; nearly all actives have a fitted effect of over 45% in size
# In short: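 Luminescence from CellTiter-Glo, read after a 30 min room-temperature incubation, gives cell viability of SBE-bla HEK 293T cells treated 5 hr with compounds at 37 C.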
# [16] = qHTS assay to identify small molecule agonists of the TGF-beta/Smad signaling pathway (AID 1346859; active = well fitted activation curve with a large enough effect in the signal ratio in the repeat runs, not every such curve was filed as active; the % refers to the signal ratio; note: series mostly up to about 77 µM)
# In short: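 Smad-responsive beta-lactamase reporter cells (HEK 293T) received compounds from DMSO stocks after overnight attachment, were incubated 5 hr, then treated 2 hr with FRET substrate before dual-emission fluorescence measurement (405 nm excitation).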
# [17] = target: Thyrotropin-releasing hormone receptor (Homo sapiens) (UniProt P34981); assay: qHTS assay to identify small molecule antagonists of the thyrotropin-releasing hormone receptor (TRHR) signaling pathway (AID 1346877; active = well fitted inhibition curve with a large enough effect in the repeat runs, not every such curve was filed as active; note: series mostly up to about 51 µM)
# In short: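 Intracellular calcium fluorescence, read kinetically every second over 3 min, reports TRH-evoked signalling in HEK293 cells carrying TRHR. Test compounds were added 5 min ahead of a 1 nM TRH challenge.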
# [18] = target: Androgen receptor (Homo sapiens) (UniProt P10275); assay: qHTS assay to identify small molecule agonists of the androgen receptor (AR) signaling pathway in the presence of an antagonist (AID 1259381; calls by dose curve; note: nearly all actives have a fitted effect of over 15% in size)
# In short: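 MDA-kb2 cells, 3,000/well, rested 5hr at 37C/0% CO2 → nilutamide 3.0uM final or buffer → compounds, 15 conc. → 16hr at 37C → ONE-Glo, 30min RT → luminescence.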
# [19] = target: Progesterone receptor (Homo sapiens) (UniProt P06401); assay: qHTS assay to identify small molecule agonists of the progesterone receptor (PR) signaling pathway (AID 1346784; calls by dose curve; note: nearly all actives have a fitted effect of over 30% in size)
# In short: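 Agonist mode, quantitative HTS format in a HEK 293T line expressing a UAS-controlled beta-lactamase reporter; 16 hr compound exposure at 37C in 2% charcoal-stripped FBS, then LiveBLAzer B/G FRET fluorescence.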
# [20] = qHTS assay to identify small molecule agonists of the estrogen receptor alpha (ER-alpha) signaling pathway in the presence of an antagonist - cell viability counter screen (AID 1259386);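 note: series mostly up to about 92 µM; cells exposed to compounds for 22 h at 37 °C before the viability read; nearly all actives have a fitted effect of over 30% in size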
# In short: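 VM7Luc4E2, stripped-serum pre-culture 5 d; 24hr plating; +ICI-182,780 10.0nM final; cpds 15 conc, 22hr, 37C/5% CO2; CellTiter-Fluor added at 21hr, fluorescence 1hr later.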
# Chain of Thyrotropin-releasing hormone receptor (Homo sapiens) (P34981 whole entry, looked up): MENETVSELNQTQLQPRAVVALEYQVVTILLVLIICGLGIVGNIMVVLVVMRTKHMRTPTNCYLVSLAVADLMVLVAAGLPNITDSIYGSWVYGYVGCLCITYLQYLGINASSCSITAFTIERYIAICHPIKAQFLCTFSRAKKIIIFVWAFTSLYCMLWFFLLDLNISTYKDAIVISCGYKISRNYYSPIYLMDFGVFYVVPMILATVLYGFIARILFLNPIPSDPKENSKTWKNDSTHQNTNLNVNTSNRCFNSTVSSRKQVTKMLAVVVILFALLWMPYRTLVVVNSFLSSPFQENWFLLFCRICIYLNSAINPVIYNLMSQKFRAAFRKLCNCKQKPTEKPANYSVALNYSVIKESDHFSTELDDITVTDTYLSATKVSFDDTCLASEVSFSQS
# Chain of Estrogen receptor beta (Homo sapiens) (Q92731 whole entry, looked up): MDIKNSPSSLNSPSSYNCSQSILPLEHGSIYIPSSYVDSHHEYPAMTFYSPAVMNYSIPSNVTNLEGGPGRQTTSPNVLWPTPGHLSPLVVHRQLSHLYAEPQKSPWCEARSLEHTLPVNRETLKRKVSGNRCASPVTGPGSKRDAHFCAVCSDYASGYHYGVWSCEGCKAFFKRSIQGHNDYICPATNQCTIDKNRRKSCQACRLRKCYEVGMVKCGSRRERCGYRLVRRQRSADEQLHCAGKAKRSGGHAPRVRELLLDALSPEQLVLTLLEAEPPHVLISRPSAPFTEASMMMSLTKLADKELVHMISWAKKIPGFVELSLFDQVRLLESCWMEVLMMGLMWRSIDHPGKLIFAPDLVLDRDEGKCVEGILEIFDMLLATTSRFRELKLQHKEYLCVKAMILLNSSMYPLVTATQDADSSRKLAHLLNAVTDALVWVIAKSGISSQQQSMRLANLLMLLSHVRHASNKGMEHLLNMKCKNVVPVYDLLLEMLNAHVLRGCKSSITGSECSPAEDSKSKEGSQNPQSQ
# Chain of Thyrotropin receptor (Homo sapiens) (P16473 whole entry, looked up): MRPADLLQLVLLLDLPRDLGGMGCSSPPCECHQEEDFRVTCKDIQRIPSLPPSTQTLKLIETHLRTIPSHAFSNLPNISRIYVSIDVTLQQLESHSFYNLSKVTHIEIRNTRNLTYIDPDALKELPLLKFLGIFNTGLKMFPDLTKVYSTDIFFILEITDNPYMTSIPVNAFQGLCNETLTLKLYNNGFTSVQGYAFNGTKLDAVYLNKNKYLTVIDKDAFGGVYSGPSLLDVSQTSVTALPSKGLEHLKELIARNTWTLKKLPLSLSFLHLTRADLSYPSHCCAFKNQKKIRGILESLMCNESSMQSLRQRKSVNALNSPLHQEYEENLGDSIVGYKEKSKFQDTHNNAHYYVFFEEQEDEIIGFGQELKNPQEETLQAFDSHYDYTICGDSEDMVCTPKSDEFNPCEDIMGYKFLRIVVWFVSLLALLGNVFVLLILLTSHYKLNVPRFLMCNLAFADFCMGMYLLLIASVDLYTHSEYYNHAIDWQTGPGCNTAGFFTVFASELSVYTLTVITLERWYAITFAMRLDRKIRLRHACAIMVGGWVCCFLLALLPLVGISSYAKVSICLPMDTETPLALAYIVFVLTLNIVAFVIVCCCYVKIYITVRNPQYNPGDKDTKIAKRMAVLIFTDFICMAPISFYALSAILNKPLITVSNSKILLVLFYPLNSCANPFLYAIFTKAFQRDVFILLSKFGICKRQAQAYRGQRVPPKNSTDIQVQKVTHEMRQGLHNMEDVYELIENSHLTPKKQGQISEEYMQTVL
# Chain of Estrogen receptor (Homo sapiens) (P03372 whole entry, looked up): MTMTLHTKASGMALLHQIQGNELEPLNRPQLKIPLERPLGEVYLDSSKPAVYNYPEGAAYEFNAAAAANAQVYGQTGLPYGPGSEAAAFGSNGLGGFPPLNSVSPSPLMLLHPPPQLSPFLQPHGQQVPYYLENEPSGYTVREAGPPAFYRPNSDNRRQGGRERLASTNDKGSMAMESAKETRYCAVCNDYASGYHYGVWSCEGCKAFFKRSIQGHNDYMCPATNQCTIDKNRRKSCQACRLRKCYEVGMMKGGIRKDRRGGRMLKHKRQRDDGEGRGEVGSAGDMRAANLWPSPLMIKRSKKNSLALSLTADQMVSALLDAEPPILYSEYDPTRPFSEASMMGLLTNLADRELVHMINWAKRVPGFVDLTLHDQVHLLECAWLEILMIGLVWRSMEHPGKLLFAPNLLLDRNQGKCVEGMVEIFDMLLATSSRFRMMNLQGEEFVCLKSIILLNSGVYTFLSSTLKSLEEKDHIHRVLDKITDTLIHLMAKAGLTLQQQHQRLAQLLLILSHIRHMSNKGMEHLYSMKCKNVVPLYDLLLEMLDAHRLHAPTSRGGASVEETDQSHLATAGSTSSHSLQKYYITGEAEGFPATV
# Chain of Progesterone receptor (Homo sapiens) (P06401 whole entry, looked up): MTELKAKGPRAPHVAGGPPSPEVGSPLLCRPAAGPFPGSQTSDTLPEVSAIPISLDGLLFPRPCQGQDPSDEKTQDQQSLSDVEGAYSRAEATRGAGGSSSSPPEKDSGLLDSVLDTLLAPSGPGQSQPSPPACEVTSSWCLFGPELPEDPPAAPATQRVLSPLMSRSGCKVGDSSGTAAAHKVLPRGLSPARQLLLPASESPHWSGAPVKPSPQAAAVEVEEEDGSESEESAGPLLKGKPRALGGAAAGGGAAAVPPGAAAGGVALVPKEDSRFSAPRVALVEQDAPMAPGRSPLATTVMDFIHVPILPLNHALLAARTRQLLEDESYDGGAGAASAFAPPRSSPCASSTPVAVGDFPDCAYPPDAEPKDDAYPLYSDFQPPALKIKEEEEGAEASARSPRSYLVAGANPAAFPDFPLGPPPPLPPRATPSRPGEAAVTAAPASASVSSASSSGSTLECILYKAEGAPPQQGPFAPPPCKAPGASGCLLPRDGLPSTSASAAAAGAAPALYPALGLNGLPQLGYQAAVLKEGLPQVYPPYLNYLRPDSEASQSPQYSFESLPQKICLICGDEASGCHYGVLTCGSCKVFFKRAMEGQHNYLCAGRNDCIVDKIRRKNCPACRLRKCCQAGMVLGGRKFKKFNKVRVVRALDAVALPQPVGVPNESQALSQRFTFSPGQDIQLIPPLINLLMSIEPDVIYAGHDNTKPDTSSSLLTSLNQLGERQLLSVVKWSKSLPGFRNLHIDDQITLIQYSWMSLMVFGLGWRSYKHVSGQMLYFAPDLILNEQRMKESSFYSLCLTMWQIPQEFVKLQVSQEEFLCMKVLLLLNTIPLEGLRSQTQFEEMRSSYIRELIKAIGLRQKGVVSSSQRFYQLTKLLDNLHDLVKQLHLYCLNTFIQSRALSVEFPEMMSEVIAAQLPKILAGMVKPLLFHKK
# Chain of Androgen receptor (Homo sapiens) (P10275 whole entry, looked up): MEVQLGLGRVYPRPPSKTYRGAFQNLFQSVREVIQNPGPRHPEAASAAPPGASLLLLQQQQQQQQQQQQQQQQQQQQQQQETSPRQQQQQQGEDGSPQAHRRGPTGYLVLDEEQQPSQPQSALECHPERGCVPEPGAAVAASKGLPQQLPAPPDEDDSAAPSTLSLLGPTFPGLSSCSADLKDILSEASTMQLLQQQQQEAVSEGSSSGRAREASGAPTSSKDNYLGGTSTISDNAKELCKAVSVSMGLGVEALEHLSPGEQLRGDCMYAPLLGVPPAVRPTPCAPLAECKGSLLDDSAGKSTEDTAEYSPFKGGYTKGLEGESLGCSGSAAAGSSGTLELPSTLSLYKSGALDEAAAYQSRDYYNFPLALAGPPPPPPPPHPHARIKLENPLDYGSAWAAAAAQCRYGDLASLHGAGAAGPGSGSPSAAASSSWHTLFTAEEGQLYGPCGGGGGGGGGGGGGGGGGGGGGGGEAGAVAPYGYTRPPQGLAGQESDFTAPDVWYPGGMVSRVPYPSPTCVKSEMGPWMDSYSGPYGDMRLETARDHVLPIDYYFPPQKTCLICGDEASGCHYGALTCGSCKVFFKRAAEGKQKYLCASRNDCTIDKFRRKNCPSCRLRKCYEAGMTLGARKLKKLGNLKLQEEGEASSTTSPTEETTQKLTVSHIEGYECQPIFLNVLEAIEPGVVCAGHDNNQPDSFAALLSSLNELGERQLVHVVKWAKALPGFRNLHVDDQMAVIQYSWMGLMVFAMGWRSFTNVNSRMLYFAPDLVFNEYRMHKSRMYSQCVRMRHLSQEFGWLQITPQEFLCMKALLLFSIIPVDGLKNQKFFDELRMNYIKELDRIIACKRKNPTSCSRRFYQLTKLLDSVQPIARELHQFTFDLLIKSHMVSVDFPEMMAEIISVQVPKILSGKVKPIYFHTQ
compound,measurement,setting,value
C1COCO1,Potency,[1],inactive
same,Potency,[2],inactive
same,Potency,[3],inactive
same,Potency,[4],inactive
same,Potency,[5],inactive
same,Potency,[6],inactive
same,Potency,[7],inactive
same,Potency,[8],inactive
same,outcome,[9],inactive
same,Potency,[10],inactive
same,Potency,[11],inactive
same,Potency,[12],inactive
same,Potency,[13],inactive
same,outcome,[14],inactive
same,outcome,[15],inactive
same,outcome,[16],inactive
same,outcome,[17],inactive
O=C(CCCCCCCCC#CI)Oc1ccccc1,Potency,[1],inactive
same,Potency,[2],inactive
same,Potency,[3],inactive
same,Potency,[4],inactive
same,Potency,[5],inactive
same,Potency,[6],inactive
same,Potency,[18],inactive
same,Potency,[7],inactive
same,outcome,[9],inactive
same,Potency,[19],inactive
same,Potency,[11],inactive
same,Potency,[12],inactive
same,Potency,[13],inactive
same,outcome,[14],inactive
same,outcome,[15],inactive
same,outcome,[17],inactive
NC(=O)Nc1ccc(Cl)cc1,Potency,[1],inactive
same,Potency,[2],inactive
same,Potency,[3],inactive
same,Potency,[4],inactive
same,Potency,[5],inactive
same,Potency,[6],inactive
same,Potency,[7],inactive
same,Potency,[8],inactive
same,outcome,[9],inactive
same,Potency,[20],inactive
same,Potency,[19],inactive
same,Potency,[11],inactive
same,Potency,[12],inactive
same,Potency,[13],inactive
same,outcome,[14],inactive
same,outcome,[15],inactive
same,outcome,[16],inactive
C=CC(=C)CCCC(C)(C)OC(C)=O,Potency,[1],inactive
same,Potency,[2],inactive
same,Potency,[3],inactive
same,Potency,[4],inactive
same,Potency,[5],inactive
same,Potency,[6],inactive
same,Potency,[18],inactive
same,Potency,[7],inactive
same,Potency,[10],inactive
same,Potency,[20],inactive
same,Potency,[19],inactive
same,Potency,[11],inactive
same,Potency,[12],inactive
same,Potency,[13],inactive
same,outcome,[14],inactive
same,outcome,[15],inactive
same,outcome,[16],inactive
same,outcome,[17],inactive
CCCCCCCCCCCCCCCCBr,activity change,[1],"-0.182% [at 18.9 µM, stronger effect = higher value] (inactive)"
same,"activity change, negative = inhibition",[2],18.7% [at 19 µM] (inactive)
same,activation,[3],0.819% [at 19 µM] (inactive)
same,"activity, negative = inhibition",[4],8% [at 19 µM] (inactive)
same,"activity change, negative = cytotoxicity",[5],1.54% [at 19 µM] (inactive)
same,"activity change, negative = cytotoxicity",[6],2.84% [at 19 µM] (inactive)
same,"activity change, negative = cytotoxicity",[7],-0.0957% [at 19 µM] (inactive)
same,activation,[8],-0.645% [at 19 µM] (inactive)
same,cAMP activity change,[9],-0.461% [at 18.9 µM] (inactive)
same,"activity change, negative = inhibition",[10],-0.923% [at 19 µM] (inactive)
same,activation,[19],1.24% [at 19 µM] (inactive)
same,"activity change, negative = inhibition",[11],-0.513% [at 18.9 µM] (inactive)
same,"activity change, negative = cytotoxicity",[12],0.653% [at 18.9 µM] (inactive)
same,"activity change, negative = cytotoxicity",[13],9.85% [at 19 µM] (inactive)
same,"viability change, negative = cytotoxic",[14],-3.09% [at 15.8 µM] (inactive)
same,"activity change, negative = cytotoxicity",[15],-1.12% [at 15.8 µM] (inactive)
same,activation,[16],-2.16% [at 15.8 µM] (inactive)
Cc1cc(O)c(C(C)C)cc1Cl,Potency,[1],inactive
same,Potency,[2],15.4 µM (active) and inactive
same,Potency,[3],inactive
same,Potency,[4],inactive
same,Potency,[5],inactive
same,Potency,[6],inactive
same,Potency,[7],inactive
same,Potency,[8],inactive
same,outcome,[9],inactive
same,Potency,[10],inactive
same,Potency,[20],inactive
same,Potency,[19],inactive
same,Potency,[11],inactive
same,Potency,[12],inactive
same,Potency,[13],inactive
same,outcome,[14],inactive
same,outcome,[15],inactive
same,outcome,[16],inactive
same,outcome,[17],inactive
CCCCCCCCCOC(C)=O,Potency,[1],inactive
same,Potency,[2],inactive
same,Potency,[3],inactive
same,Potency,[4],inactive
same,Potency,[5],inactive
same,Potency,[6],inactive
same,Potency,[7],inactive
same,Potency,[8],inactive
same,outcome,[9],inactive
same,Potency,[10],inactive
same,Potency,[20],inactive
same,Potency,[11],inactive
same,Potency,[12],inactive
same,Potency,[13],inactive
same,outcome,[14],inactive
same,outcome,[15],inactive
same,outcome,[16],inactive
